Most compounds without a hit are left out; they make up all but 15% or so of the library.
VP16 counter: inhibits Gal4-VP16 luciferase reporter, ROR gamma counter-screen; Drosophila S2 Gal4-VP16 UAS-luciferase, luminescence, 20 h; Potency, µM (doses to about 53.6 µM), for inactives: top-dose activity, negative = inhibition, actives largely listed as inhibitors; 3.5% of 310,000 active;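 also: Gal4-VP16 expression switched on by copper sulfate through the metallothionein promoter; nearly all actives have a fitted effect of over 50% in size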
DT40 TDP1 CPT: growth inhibition of DT40 Tdp1-/-;hTDP1 cells with camptothecin (screen for TDP1 inhibitors); 12% of 420,000 active; chicken DT40 Tdp1-/-;hTDP1 cells + 20 nM CPT, ATP luminescence, 48 h; Potency, µM (highest dose often 46.2 µM), for the others: top-dose activity change, negative = growth inhibition, actives largely listed as inhibitors; also: nearly all actives have a fitted effect of over 55% in size
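Chicken DT40 Tdp1-/- cells complemented with human TDP1, 400 cells/well, exposed to compounds plus 20 nM camptothecin for at least 48 h at 37 C; viability read as ATP content by CellTiter-Glo luminescence.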
ELG1 DNA repair: blocks ELG1-dependent DNA repair in HEK293T cells | HEK293T ELG1-luciferase reporter, luminescence, 16 h; DNA damage induced by 5-fluorouridine | Potency, µM (top dose mostly 46.1 µM), for inactives: at the top dose activity change, negative = inhibition, most hits filed as inhibitors | 2.3% of 330,000 active; also: nearly all actives have a fitted effect of over 55% in size
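HEK293T cells expressing luciferase-tagged ELG1 (2,000/well) received 5-Fluorouridine plus compound or DMSO for 16 hr at 37 °C. Luciferase was read by ONE-Glo luminescence after 30 min at room temperature.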
12-LOX inh: ALOX12 (human) lipoxygenase inhibition; 1.1% of 580,000 active; P18054; purified 12hLO, xylenol orange hydroperoxide absorbance; Potency, µM (titrated, usually from 108 µM), without a hit: at the top dose activity change, negative = inhibition, most hits filed as inhibitors; AID 1671190
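Purified human 12hLO (150 nM final) in 25 mM Hepes, 0.01% Triton X-100, pH 7.0 was preincubated 15 min at room temperature with compound. Then 40 uM arachidonic acid was added, 30 min. Hydroperoxide was read by Fe-XO absorbance ratio 573/405 nm.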
RORg inh: ROR gamma (mouse) transcription inhibition; P51450; Drosophila S2 Gal4-RORgamma UAS-luciferase reporter, 20 h; Potency, µM (series often up to 53.6 µM), inactives show at the highest dose activity change, negative = inhibition, most hits filed as inhibitors; 5.4% of 310,000 active; also: nearly all actives have a fitted effect of over 60% in size
Target sequence (P51450 whole entry, looked up, the tested form may be a part): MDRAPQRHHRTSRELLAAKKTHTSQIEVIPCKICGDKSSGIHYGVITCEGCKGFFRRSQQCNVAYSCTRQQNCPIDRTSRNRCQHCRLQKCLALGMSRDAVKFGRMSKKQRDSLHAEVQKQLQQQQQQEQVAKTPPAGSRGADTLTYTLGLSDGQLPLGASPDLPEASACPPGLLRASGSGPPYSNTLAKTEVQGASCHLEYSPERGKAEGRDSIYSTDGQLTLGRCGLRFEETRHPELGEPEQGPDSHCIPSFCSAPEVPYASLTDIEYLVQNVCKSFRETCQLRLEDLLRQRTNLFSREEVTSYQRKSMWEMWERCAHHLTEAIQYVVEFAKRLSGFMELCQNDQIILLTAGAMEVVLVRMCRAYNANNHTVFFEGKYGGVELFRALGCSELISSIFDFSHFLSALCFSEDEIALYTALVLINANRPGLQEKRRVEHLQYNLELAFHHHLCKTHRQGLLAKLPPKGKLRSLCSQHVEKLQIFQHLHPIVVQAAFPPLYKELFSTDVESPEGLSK
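In this cell-based reporter format, copper sulfate (700 uM final) drives Gal4–ROR gamma fusion expression from a metallothionein promoter in Drosophila Schneider cells; compounds preincubated 1 hr, reporter read after 20 hr at ambient temperature.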
DT40 TDP1 no CPT: qHTS for Inhibitors of human tyrosyl-DNA phosphodiesterase 1 (TDP1): qHTS in cells in absence of CPT; 15% of 420,000 active; AID 686978, 2013; Potency, µM (titrated, usually from 46.2 µM), without a hit: top-dose activity change, negative = growth inhibition, actives largely listed as inhibitors; DT40 Tdp1-/- hTDP1 cells, no CPT, ATP luminescence, 48 h; also: nearly all actives have a fitted effect of over 55% in size
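Growth of hTDP1-complemented DT40 Tdp1-knockout cells is measured by ATP luminescence after at least 48 hr compound exposure at 37 °C, with DMSO substituting for the 20 nM CPT used in the parallel screen.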
The depositor's hits bear a star; ? = inconclusive; . = no result given; [ ] = remark or other dose. Calls follow the shape of the dose curve; as a rule, active = well fitted curve in the direction sought with a large enough effect; inconclusive = small, poorly fitted or top-dose-only effect, or another doubt; inactive = no such curve, though single readings can be large; an effect the other way counts as inactive or inconclusive. % is scaled to controls: 0 for no effect and ±100 for the full control effect; potency is read from the fitted curve at half-maximal effect.

SMILES	VP16 counter	DT40 TDP1 CPT	ELG1 DNA repair	12-LOX inh	RORg inh	DT40 TDP1 no CPT
CCN(CC)CC(=O)Nc1c(C)cccc1C(=O)OC	.	.	.	-9%[22.9 µM]	.	.
Cc1ccc(/C=C2\SC(=S)N(CCCC(=O)Nc3cc(C)on3)C2=O)cc1	?	-14%	26%	1%	0.79µM*	23%
CCOc1cc2c(cc1O)C(=NO)CC1C2CCC2(C)C(O)CCC12 (centres undefined)	.	0.18µM*	.	0%	.	0.052µM*
O=C1CCN(CCCN2CCC(=O)N(Cc3ccccc3)C2=S)C(=S)N1Cc1ccccc1	.	?	.	6%	.	?
Cc1cc(C)c2sc(NC(=O)C3=COCCO3)nc2c1	5.6µM*	-11%	?	318%	0.79µM*	-15%
COc1ccc(-n2c(C)cc(C(=O)Cn3nnc4ccccc4c3=O)c2C)cc1	?	21µM*	6%	9%	16%	21µM*
COc1ccc(/C=C2\CCc3ccccc3C2=O)cc1Cn1cccn1	23%	21µM*	-3%	-2%	16%	?
COC(CN(C(=O)CCl)C(C(=O)NC1CCCC(C)C1C)c1ccc(C)cc1)OC (centres undefined)	23%	5.2µM*	-9%	.	11%	21µM*
COc1ccc2[nH]c(=O)c(CN(Cc3cccnc3)C(=S)NCC3CCCO3)cc2c1 (centres undefined)	2%	18µM*	?	-25%	28%	21µM*
CCC(C)[C@H]1COCCS(=O)(=O)N1Cc1ccccc1F (some centres undefined)	-1%	?	-12%	17%	1%	?
N#C/C(=N/Nc1ccc(S(=O)(=O)N2CCOCC2)cc1)C(N)=O	0%	-3%	-22%	-14%	-9%	-16%
C=CCn1c(-c2ccc(Cl)cc2)cnc1SC(C)C(=O)NC(N)=O (centres undefined)	-4%[10 µM]	-16%	-20%	-12%	?	?
CCOc1ccc(NC(=O)c2nn(C)c(=O)c3ccccc23)cc1S(=O)(=O)N(C)C	.	.	.	-2%	.	.
Cn1nc(C2CCN(C(=O)c3cc(F)ccc3F)CC2)c2c1CCOC2	.	.	.	31%	.	.
CC(C)(C)OC(=O)NCCCC[C@H](NC(=O)c1nc[nH]c1C(=O)N1CCN(c2ccccc2)CC1)C(=O)OC(C)(C)C	?	?	21µM*	6%	13µM*	18µM*
Nc1nc2c(s1)C(c1ccc(Br)cc1)CC(=O)N2 (centres undefined)	.	.	.	27%	.	.
C[C@@H]1CC=C[C@H]2[C@H]1C(=O)N(Cc1ccccc1)[C@H]2c1ccc(F)c(-c2ccc(N(C)C)cc2)c1	6%	8.2µM*	?	0%	9%	15µM*
CCc1cccc2c(C(=O)C(NCCOC)c3ccccc3)c[nH]c12 (centres undefined)	-6%	?	8%	15%	34%	12µM*
CC(O)CNc1nc2c(c(=O)n(C)c(=O)n2C)n1Cc1ccc(F)cc1 (centres undefined)	.	.	.	11%	.	.
O=C(CCN1CCC(c2cccs2)=N1)c1cccs1	?	5.8µM*	?	165%	?	5.2µM*
CCCN1CCC(NC(=S)Nc2cccc(Cl)c2Cl)CC1	1%	18µM*	-2%	-9%	-23%	?
CC1(C)C2CCC1(C)C(NC(=O)CCNC(=O)C1CCCC1)C2 (centres undefined)	.	.	.	31%	.	.
COc1cccc(Nc2sc(C(=O)c3ccc(Cl)cc3)c(N)c2C(=O)NCCc2ccc(OC)c(OC)c2)c1	.	?	.	2%	.	?
CC(C)(C)[C@H](N)C(=O)N[C@H]1CCC2C3CC=C4C[C@@H](O)CC[C@]4(C)C3CC[C@@]21C (some centres undefined)	.	4.6µM*	?	-8%	.	3.7µM*
CN1C(=O)c2ccccc2Sc2ccc(NC(=O)COc3ccccc3)cc21	.	4.1µM*	.	-9%	.	2.9µM*
SMILES	VP16 counter	DT40 TDP1 CPT	ELG1 DNA repair	12-LOX inh	RORg inh	DT40 TDP1 no CPT
COc1ccc(NC(=S)NCCc2c[nH]c3ccc(OC)cc23)c(OC)c1	?	?	?	?	14µM*	?
COc1c(F)c(F)cc2c(=O)c(C(=O)O)cn(C3CC3)c12	10%	2%	?	?	-2%	-17%
COc1ccccc1OC(C)C(=O)Nc1ccc2c(c1)n(C)c(=O)n2C (centres undefined)	-7%	-19%	?	18%	29%	-3%
O=C(CCN1CCC2CCC(C2)C1)c1ccc(F)cc1 (centres undefined)	.	3.3µM*	.	-9%	.	2.9µM*
O=[N+]([O-])c1ccc2c(c1)[nH]c(=S)n2-c1ccccc1	-7%	-29%	-5%	-23%	5µM*	-14%
O=C(c1cccs1)N1CCN(C(=O)c2cccs2)C1=S	.	5.8µM*	.	?	.	5.8µM*
Cc1ccc(NC(=O)COC(=O)c2cccc(O)c2)c(Cl)c1	.	.	.	-20%	.	.
CC(=O)c1ccc(-c2cc(C3C4C=CCC(C)C4C(=O)N3Cc3ccccc3)ccc2F)cc1 (centres undefined)	2%	.	.	.	-16%	.
Cc1cc(C)c(N2C(=O)CC(Sc3ccccc3N)C2=O)c(C)c1 (centres undefined)	.	16µM*	.	-5%	.	7.3µM*
CCOc1ccccc1-c1nc(-c2cc3ccc(C)cc3[nH]c2=O)no1	23%	26µM*	?	-1%	?	?
Cc1cc(C(=O)N2CCCN(S(C)(=O)=O)C(c3ccccc3)CC(=O)NCC2)n(C)n1 (centres undefined)	.	.	.	-10%	.	.
Nc1nc(Nc2ccc(Cl)cc2)nc2ccccc12	?	7.3µM*	?	-41%	-38%	5.8µM*
COCc1ccc(CN[C@H]2C[C@@H](Cc3cc(CCO)on3)C2(C)C)o1	.	.	.	6%[176 µM]	.	.
Cc1ccc(C(C)NC(=O)Nc2ccc(Cl)cc2F)cc1C (centres undefined)	.	.	.	-2%	.	.
CCC(c1nnc(SCC(=O)Nc2ccc(C(=O)N(C)C)cc2)n1Cc1ccccc1)N(C)C (centres undefined)	2%	-20%	0%	8%	3%	-9%
COc1ccccc1N(CC(=O)Nc1ccccc1C(F)(F)F)S(=O)(=O)c1ccc(C)cc1	.	?	.	-27%	.	?
CC1(C)CC(=O)C2=C(C1)N(Cc1ccccc1)C(=O)C2(NC(=O)C(C)(C)C)C(F)(F)F (centres undefined)	2%	1%	7%	-9%	11µM*	?
Cc1ccccc1CCNC(=O)c1cccc2ncccc12	.	.	.	49%	.	.
CCc1nnc(CN2CCC(c3nc4ccccc4s3)CC2)o1	.	.	.	110%	.	.
Cc1ccc2oc(C(=O)NCC(c3cccs3)N3CCCCC3)cc(=O)c2c1 (centres undefined)	.	.	.	11%	.	.

Bioassay records from PubChem.
